Results reported in PubChem BioAssay.
“And” between values parts separate entries of the source, which are not always exact repeats. Equal values may be shown once. The source made the active and inactive calls.

How the values were obtained:
Albumin (Bos taurus) = Albumin (Bos taurus) (UniProt P02769); assay: compounds binding labelled BSA control protein – biochemical, small-molecule microarray, Alexa647 label, 635/667 nm fluorescence, artefact control for SMM control protein annotation, profiling panel (AID 1118); conditions: BSA-A647 binding, fluorescence 635 nm, higher = more signal;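 note: score merges 667 nm emission intensity and signal-to-noise per printed compound spot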
[1] = probe aXIP binding to arrayed compounds – biochemical, NeuroSMM set, 635/667 nm fluorescence, primary screen (AID 1119); conditions: small-molecule microarray, higher = more signal, called active from +8 up or from −8 down;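 note: probe is the protein aXip251-270 applied at 1 µg/mL to compound-printed slides; binding of probe to printed compounds measured as 667 nm fluorescence plus signal to noise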
[2] = probe aNOTCH3 binding on compound microarray – biochemical, small-molecule microarray, 635/667 nm fluorescence, primary screen (AID 1120); conditions: higher = more signal;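 note: probe is a biotin-tagged antibody raised against NOTCH3 rather than NOTCH3 protein; score merges spot fluorescence near 667 nm with spot signal to noise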
[3] = probe aNOTCH2 binding on compound microarray – biochemical, small-molecule microarray, 635/667 nm fluorescence, primary screen (AID 1121); conditions: higher = more signal;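 note: score merges feature fluorescence read at 667 nm with its signal to noise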
[4] = target: Carbonic anhydrase 2 (Homo sapiens) (UniProt P00918); assay: compounds binding carbonic anhydrase 2 – biochemical, small-molecule microarray, Alexa647-labelled CAII, profiling panel (AID 1122); conditions: CAII-A647 binding fluorescence, higher = more signal
[5] = COS7 lysate on small-molecule microarray, probe aHis, 635 nm (AID 1123); conditions: COS7 cell lysate, fluorescence, higher = more signal;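 note: z-score combines 667nm fluorescence intensity with signal-to-noise per printed compound spot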
[6] = probe aLAP1 signal on lysate-treated microarray – cell lysate, small-molecule microarray, COS7 lysate, primary screen (AID 1124); conditions: probe aLAP1, fluorescence, higher = more signal;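 note: lysate comes from COS7 cells expressing LAP1 and is applied at 0.3 µg/mL; score merges spot fluorescence near 667 nm with signal-to-noise over triplicate slides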
Sam68 (KHDRBS1) = assay: compounds binding KHDRBS1 protein – biochemical, small-molecule microarray, 635 nm fluorescence, primary screen (AID 1125); conditions: higher = more signal;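 note: score merges 667 nm channel intensity with signal to noise over triplicate slides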
[7] = tested on: Chordin-like protein 2 (CHRDL2); assay: compounds binding chordin-like 2 – biochemical, small-molecule microarray, 635 nm fluorescence, primary screen (AID 1126); conditions: fluorescence 635 nm, higher = more signal;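 note: printed compound slides probed with Chrdl2 protein at 4 µg/mL for 1 h at 4 C; score merges 667 nm emission intensity with signal to noise over three replicate slides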
[8] = target: Concanavalin-A (Canavalia ensiformis) (UniProt P02866); assay: compounds binding concanavalin A lectin – biochemical, small-molecule microarray, Alexa647 label, 635 nm, artefact control for SMM control protein annotation, primary screen (AID 1127); conditions: ConA-A647 binding fluorescence, higher = more signal;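 note: z combines 667 nm emission intensity with signal-to-noise across three replicate slides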
[9] = compounds binding Alexa647 anti-His antibody – biochemical, small-molecule microarray, 635 nm fluorescence, artefact control for SMM control protein annotation, primary screen (AID 1128); conditions: higher = more signal;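 note: score merges feature fluorescence with signal-to-noise for each printed compound spot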
[10] = tested on: Human papillomavirus type 1a E7 protein (residues 1-88); assay: HPV1a E7 small-molecule binders, primary screen, biochemical, small-molecule microarray, residues 1-88, 635 nm (AID 1129); conditions: small-molecule microarray binding, fluorescence 635 nm; higher = more signal
[11] = target: Focal adhesion kinase 1 (Homo sapiens) (UniProt Q05397); assay: PTK2 protein binding on printed compound slides – biochemical, small-molecule microarray, 635/667 nm fluorescence, BSA, DTT, primary screen (AID 1130); conditions: 635 nm fluorescence, higher = more signal;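 note: composite of spot emission at 667 nm and signal to noise over triplicate slides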
[12] = tested on: Fibrinogen (Alexa647-labelled); assay: Alexa647-fibrinogen binding to printed small molecules – biochemical, small-molecule microarray, 635/667 nm fluorescence, artefact control for SMM control-protein annotation, profiling panel (AID 1131); conditions: fibrinogen-A647 binding fluorescence, higher = more signal;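 note: z-score merges 667 nm fluorescence with per-spot signal-to-noise over triplicate slides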
[13] = target: Follistatin (Homo sapiens) (UniProt P19883); assay: FST protein binding to printed compounds – biochemical, small-molecule microarray, 635/667 nm fluorescence, primary screen (AID 1132); conditions: 635 nm fluorescence, higher = more signal
[14] = target: Fibroblast growth factor 2 (Homo sapiens) (UniProt P09038); assay: basic fibroblast growth factor binding to printed compounds – biochemical, small-molecule microarray, 635/667 nm fluorescence, primary screen (AID 1133); conditions: FGF2, fluorescence 635/667, higher = more signal
[15] = JC-1 mitochondrial potential readout, lung cancer cells – cell-based, A549, JC-1 fluorescence, basal, 24 h, 100 nL, profiling panel (AID 1138); conditions: higher = more signal;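 note: A549 lung adenocarcinoma cells under basal conditions with no added stimulus; test concentration not given here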
Lefty1 = Lefty1 protein binding to printed compounds – biochemical, small-molecule microarray, 635/667 nm fluorescence, primary screen (AID 1139); conditions: fluorescence 635/667, higher = more signal
[16] = tested on: wheat germ agglutinin (Triticum aestivum), Alexa647-labelled; assay: Alexa647-WGA lectin binding to printed small molecules – biochemical, small-molecule microarray, 635/667 nm fluorescence, artefact control for SMM control-protein annotation, profiling panel (AID 1140); conditions: WGA-A647 binding, 635 nm fluorescence, higher = more signal;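 note: score merges 667 nm feature emission with signal to noise over triplicate slides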
[17] = target: Luciferin 4-monooxygenase (Photinus pyralis) (UniProt P08659); assay: inhibition of purified Photinus pyralis luciferase – biochemical, luminescence, purified enzyme, 2006 set, primary screen (AID 1141); conditions: purified firefly luciferase, SteadyGlo luminescence, 30 min; higher = more signal, called active from +8 up or from −8 down;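 note: cell-free assay with purified firefly luciferase at 100 ng per well in PBS; test concentration not given here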
Sequence of Luciferin 4-monooxygenase (Photinus pyralis) (P08659 whole entry, looked up): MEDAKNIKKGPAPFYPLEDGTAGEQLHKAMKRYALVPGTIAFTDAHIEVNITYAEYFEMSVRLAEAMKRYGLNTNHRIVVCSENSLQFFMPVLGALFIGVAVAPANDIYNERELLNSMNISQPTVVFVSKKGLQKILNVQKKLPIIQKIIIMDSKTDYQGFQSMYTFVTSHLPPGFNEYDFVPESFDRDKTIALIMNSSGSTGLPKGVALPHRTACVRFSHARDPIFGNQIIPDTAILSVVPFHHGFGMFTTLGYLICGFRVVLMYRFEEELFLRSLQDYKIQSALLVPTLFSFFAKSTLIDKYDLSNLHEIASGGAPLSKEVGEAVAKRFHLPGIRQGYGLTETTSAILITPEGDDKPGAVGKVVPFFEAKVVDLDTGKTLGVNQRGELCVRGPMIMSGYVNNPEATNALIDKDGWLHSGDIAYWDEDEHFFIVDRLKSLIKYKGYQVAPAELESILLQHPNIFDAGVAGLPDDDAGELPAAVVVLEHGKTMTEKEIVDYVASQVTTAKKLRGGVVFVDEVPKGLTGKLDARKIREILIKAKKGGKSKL

Sequence of Follistatin (Homo sapiens) (P19883 whole entry, looked up): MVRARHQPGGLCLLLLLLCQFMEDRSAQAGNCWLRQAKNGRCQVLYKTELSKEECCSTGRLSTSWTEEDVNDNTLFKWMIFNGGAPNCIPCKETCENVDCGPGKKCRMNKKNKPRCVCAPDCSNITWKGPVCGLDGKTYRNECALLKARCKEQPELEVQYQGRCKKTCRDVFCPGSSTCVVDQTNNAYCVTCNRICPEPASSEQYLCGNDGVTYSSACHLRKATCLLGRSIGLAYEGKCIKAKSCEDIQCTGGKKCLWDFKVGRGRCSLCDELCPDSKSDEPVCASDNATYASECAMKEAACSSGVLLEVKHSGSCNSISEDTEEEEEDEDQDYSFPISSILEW
Sequence of Focal adhesion kinase 1 (Homo sapiens) (Q05397 whole entry, looked up): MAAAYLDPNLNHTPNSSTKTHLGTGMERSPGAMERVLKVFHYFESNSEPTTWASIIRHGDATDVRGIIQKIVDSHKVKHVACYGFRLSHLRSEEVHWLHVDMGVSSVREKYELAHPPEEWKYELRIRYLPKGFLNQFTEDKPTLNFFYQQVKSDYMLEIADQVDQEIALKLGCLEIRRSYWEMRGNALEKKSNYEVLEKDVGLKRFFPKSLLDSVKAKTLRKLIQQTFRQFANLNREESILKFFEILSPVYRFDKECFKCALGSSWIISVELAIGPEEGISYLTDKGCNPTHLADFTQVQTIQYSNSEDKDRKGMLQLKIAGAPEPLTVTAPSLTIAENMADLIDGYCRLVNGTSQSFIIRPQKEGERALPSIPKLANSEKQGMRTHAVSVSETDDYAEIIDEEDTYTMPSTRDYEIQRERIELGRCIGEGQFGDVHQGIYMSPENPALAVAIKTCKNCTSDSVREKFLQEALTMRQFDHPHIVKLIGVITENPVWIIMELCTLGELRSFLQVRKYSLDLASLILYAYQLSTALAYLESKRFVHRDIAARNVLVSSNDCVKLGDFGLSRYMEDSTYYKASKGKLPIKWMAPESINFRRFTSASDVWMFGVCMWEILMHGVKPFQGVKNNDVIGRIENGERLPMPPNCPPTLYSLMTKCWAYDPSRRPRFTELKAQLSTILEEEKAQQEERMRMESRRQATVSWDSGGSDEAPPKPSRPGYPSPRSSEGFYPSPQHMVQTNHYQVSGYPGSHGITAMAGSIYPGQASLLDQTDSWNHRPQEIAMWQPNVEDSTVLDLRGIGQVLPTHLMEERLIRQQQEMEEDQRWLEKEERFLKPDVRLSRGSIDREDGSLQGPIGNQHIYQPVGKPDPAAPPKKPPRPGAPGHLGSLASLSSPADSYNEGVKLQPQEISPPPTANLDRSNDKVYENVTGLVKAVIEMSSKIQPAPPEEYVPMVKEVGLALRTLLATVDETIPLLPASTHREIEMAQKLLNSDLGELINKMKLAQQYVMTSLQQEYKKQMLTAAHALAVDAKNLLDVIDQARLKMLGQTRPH
Sequence of Concanavalin-A (Canavalia ensiformis) (P02866 whole entry, looked up): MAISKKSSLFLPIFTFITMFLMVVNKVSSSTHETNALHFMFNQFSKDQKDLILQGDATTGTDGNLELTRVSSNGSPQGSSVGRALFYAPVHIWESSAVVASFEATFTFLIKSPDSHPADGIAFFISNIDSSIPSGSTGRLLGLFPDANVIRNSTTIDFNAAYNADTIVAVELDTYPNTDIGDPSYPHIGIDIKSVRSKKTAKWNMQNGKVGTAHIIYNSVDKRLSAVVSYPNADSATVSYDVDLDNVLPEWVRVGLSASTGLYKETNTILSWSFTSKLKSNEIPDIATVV
Sequence of Albumin (Bos taurus) (P02769 whole entry, looked up): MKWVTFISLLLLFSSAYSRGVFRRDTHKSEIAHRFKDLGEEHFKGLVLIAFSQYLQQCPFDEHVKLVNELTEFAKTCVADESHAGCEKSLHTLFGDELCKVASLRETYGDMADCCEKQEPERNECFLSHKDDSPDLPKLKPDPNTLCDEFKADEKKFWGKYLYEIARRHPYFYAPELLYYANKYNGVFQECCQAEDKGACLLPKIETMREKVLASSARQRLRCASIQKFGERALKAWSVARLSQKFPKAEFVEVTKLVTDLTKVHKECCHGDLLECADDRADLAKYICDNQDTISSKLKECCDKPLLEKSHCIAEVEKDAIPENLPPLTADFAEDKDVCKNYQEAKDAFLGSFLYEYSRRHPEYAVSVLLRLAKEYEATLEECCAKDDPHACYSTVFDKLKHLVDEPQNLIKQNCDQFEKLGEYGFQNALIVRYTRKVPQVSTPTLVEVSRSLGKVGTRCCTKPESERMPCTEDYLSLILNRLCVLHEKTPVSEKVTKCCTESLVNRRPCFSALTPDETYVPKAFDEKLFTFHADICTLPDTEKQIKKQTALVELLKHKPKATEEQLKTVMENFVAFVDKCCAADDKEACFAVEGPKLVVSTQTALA
Sequence of Fibroblast growth factor 2 (Homo sapiens) (P09038 whole entry, looked up): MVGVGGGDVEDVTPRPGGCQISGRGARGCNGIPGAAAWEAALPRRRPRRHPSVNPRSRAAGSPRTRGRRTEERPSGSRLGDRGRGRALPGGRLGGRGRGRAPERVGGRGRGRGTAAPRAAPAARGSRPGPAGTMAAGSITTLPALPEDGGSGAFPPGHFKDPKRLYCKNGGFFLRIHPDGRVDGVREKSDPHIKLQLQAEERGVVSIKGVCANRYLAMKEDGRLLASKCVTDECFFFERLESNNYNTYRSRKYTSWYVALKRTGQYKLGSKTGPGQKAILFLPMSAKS

SMILES | composite z-score (Albumin (Bos taurus)) | composite Z-score [1] | composite z-score [2] | composite z-score [3] | composite z-score [4] | composite z-score [5] | composite z-score [6] | composite z-score (Sam68 (KHDRBS1)) | composite z-score [7] | composite z-score [8] | composite z-score [9] | composite z-score [10] | composite z-score [11] | composite z-score [12] | composite z-score [13] | composite z-score [14] | z-score [15] | composite z-score (Lefty1) | composite z-score [16] | z-score [17]
COC(=O)[C@@]1(Cc2ccccc2)[C@H]2c3cc(C(=O)N(C)C)n(C[C@H](O)CO)c3C[C@H]2CN1C(=O)c1ccccc1 | 0.4 and 1.14 | -0.506 (inactive) and -0.574 (inactive) | 0.0208 and 0.52 | 0.0538 and 0.261 | 0.897 and 0.841 | 3.13 and 1.27 | 0.562 and 0.966 | -0.278 and -0.421 | -0.138 and -0.519 | -0.148 and -0.0788 | 0.456 and 0.65 | 0.23 and 0.965 | 0.805 and 0.641 | 0.948 and 0.223 | -0.342 and 0.453 | -0.378 and -0.271 | 0.207 and 0.034 | -0.6 and -0.308 | 0.877 and -0.0476 | 0.665 (inactive) and 1.66 (inactive)
CC(C)C(=O)N[C@@H]1CCCN1C(=O)C=Cc1ccccc1 | -0.0317 | 1.05 (inactive) | 0.0271 | -0.14 | -0.0483 | 0.251 | -0.086 | 0.806 | 0.933 | 0.315 | 0.108 | 0.746 | 0.746 | 0.494 | 0.541 | 0.565 | 1.81 | 0.813 | -0.0087 | -0.489 (inactive)
C=CCN(CCCC)C(=O)C1N(c2c(Cl)cccc2CO)C(=O)C2C(C(=O)O)C3C=CC21O3 (stereo not given) | -0.817 and -0.128 | -0.533 (inactive) and 0.273 (inactive) | -0.408 and 0.539 | -0.173 and 0.608 | -0.748 and 0.955 | -0.455 and 1.89 | -0.111 and -0.125 | -0.818 and -1 | -1.4 and -1.99 | -1.69 and -2.68 | -1.86 and 1.18 | -1.93 and -0.108 | -0.983 and 0.896 | -1.58 and -2.29 | -1.71 and -0.64 | -1.09 and -1.49 | -1 and -0.998 | -2.11 and -0.973 | -1.16 and -0.0139 | 0.758 (inactive) and 1.51 (inactive)
O=C(NN=C1C[C@@H](O)[C@@H](O)[C@@H]2[C@@H]3C(=O)N(Cc4ccc5c(c4)OCO5)C(=O)[C@@H]3CC[C@H]12)OCc1ccccc1 | -0.401 | -0.0252 (inactive) | 0.157 | -0.11 | -0.612 | -0.648 | -0.21 | 0.0918 | -0.556 | -0.232 | -0.668 | -0.429 | -0.0697 | -0.507 | -1.07 | -0.274 | -0.174 | -0.418 | -0.754 | 0.0421 (inactive)
COC(=O)[C@@]1(Cc2ccc(F)cc2)[C@H]2c3cc(C(=O)N4CCCC4)n(Cc4c(CO)[nH]cc(C)c4=O)c3C[C@H]2CN1C(=O)c1ccccc1 | 1.07 and 0.247 | 0.418 (inactive) and 0.724 (inactive) | 1.28 and 0.355 | 0.908 and 0.11 | 0.439 and 0.769 | 2.88 and 2.95 | 0.614 and 0.478 | -0.201 and 0.623 | -0.114 and -0.367 | 0.196 and 0.0402 | 2.37 and 2.39 | 0.709 and 1.18 | 1.1 and 1.41 | 1.01 and -0.216 | 0.529 and 0.121 | -0.351 and -0.789 | 0.395 and 0.404 | -0.212 and -1.02 | 1.16 and 0.234 | 2.01 (inactive) and 1.01 (inactive)
C=CCN(C(=O)C(c1cccs1)N(C(=O)/C=C\C(=O)O)C(C)(C)CO)C(C)(C)C (stereo not given) | 0.649 and 0.333 | -1.12 (inactive) and 0.108 (inactive) | -0.289 and -0.358 | -0.172 and -0.0728 | 0.786 and 0.805 | 0.414 and 0.831 | -0.68 and 0.64 | 0.0206 and -0.225 | -1.43 and -1.27 | -0.625 and -0.54 | -0.119 and 1.08 | 0.0785 and -0.562 | -0.033 and 0.193 | -0.654 and 0.99 | -0.493 and -1.32 | -0.454 and -0.588 | 1.12 and 0.815 | -1.35 and -1.25 | -0.452 and -0.231 | -1.45 (inactive) and -0.975 (inactive)
C[N+](C)(C)CCCCCCNC(=O)[C@@H]1C[C@@H]2C(=O)N[C@@H](CCCC[N+](C)(C)C)C(=O)N2[C@@H]1c1ccc(O)cc1 | -0.595 and 0.0621 | 0.722 (inactive) and 0.318 (inactive) | -0.0918 and 0.0016 | -0.164 and -0.147 | 0.747 and 0.82 | -0.251 and 0.233 | 0.774 and 0.322 | -0.351 and 0.428 | 0.952 and 0.671 | 0.197 and 0.299 | 0.582 and 1.21 | -0.694 and 0.212 | -0.169 and -0.133 | -1.44 and -0.95 | 1.39 and 1.34 | 1.47 and 1.44 | -0.0687 and -0.662 | 0.914 and 1.04 | -0.187 and -0.088 | 0.547 (inactive) and 0.58 (inactive)
Cc1ccc(S(=O)(=O)N[C@H]2COC(=O)[C@@H](Cc3ccccc3)NC(=O)[C@@H](C)COC(=O)CC=C[C@@H]2C)cc1 | -0.92 and -0.489 | 0.103 (inactive) and 0.304 (inactive) | -0.279 and -0.132 | -0.162 and -0.185 | -0.363 and 0.129 | -0.902 and 0.614 | -0.221 and -0.16 | -0.309 and 0.663 | 0.748 and 0.691 | 0.117 and 0.0745 | -0.619 and 1.81 | -0.95 and -0.164 | -0.282 and 0.116 | -0.747 and -0.0169 | 1.18 and 0.825 | 0.575 and 0.462 | 0.636 and -1.01 | 0.678 and 0.882 | -0.892 and -0.0489 | -0.287 (inactive) and -0.431 (inactive)
C[C@@H]1CC[C@H]2C(=O)O[C@H](CN=[N+]=[N-])CN2[C@H]1c1ccc(Br)cc1 | -0.507 and 0.491 | 0.142 (inactive) and 0.753 (inactive) | -0.125 and -0.197 | -0.245 and -0.0569 | -0.188 and -0.223 | -0.0295 and -0.382 | 0.268 and -0.329 | -0.167 and 0.113 | 0.735 and 0.382 | -0.726 and 0.0516 | 0.755 and 0.806 | -0.841 and -0.245 | 0.073 and 0.0778 | 0.142 and 0.149 | 0.506 and -0.488 | 0.0443 and -0.132 | 0.703 and 0.206 | 0.212 and 0.0831 | -0.276 and -0.0024 | 0.788 (inactive) and -1.42 (inactive)
C=CCN(CCCC)C(=O)C1N(C(C)(C)CO)C(=O)C2C(C(=O)O)C3C=CC21O3 (stereo not given) | -0.0353 and -0.347 | -0.726 (inactive) and -1.17 (inactive) | -0.589 and -0.497 | -0.161 and 0.544 | 0.909 and 0.619 | 0.12 and -0.103 | -0.2 and -0.226 | -1.62 and -1.72 | -3.25 and -1.75 | -1.25 and -2.32 | -0.767 and -0.57 | -1.26 and -1.35 | -0.909 and -1.23 | -4.07 and -1.59 | -2.17 and -2.38 | -1.42 and -1.18 | -0.628 and -0.501 | -1.93 and -1.64 | -0.788 and -0.799 | 1.12 (inactive) and 0.853 (inactive)
